MazF activator: activators of E. coli MazEF toxin-antitoxin RNase | P0AE70 | FAM/BHQ RNA-DNA oligo cleavage fluorescence, 5 h | activation, % at 20 µM | hit rate 0.32% among 350,000 | AID 504720; in the data active means activation above about 50%
Target sequence (P0AE70 whole entry, looked up): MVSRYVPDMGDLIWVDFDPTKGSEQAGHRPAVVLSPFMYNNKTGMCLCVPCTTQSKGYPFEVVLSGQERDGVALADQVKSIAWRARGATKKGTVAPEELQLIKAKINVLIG
BoNT A protease: blocks Botulinum neurotoxin A light chain protease; multiplex microsphere protease substrate cleavage, flow cytometry; hit rate 0.17% among 360,000; inhibition, % at 10 µM; AID 588499; further: plate controls were buffer without enzyme for full effect and enzyme alone for no effect
Autofluor counter: flagged as autofluorescent in microsphere protease counterscreen. fluorescence intensity (test concentration not listed). hit rate 3.1% among 360,000. compound autofluorescence counterscreen, microsphere flow cytometry; hits give high values; in the data active means fluorescence intensity above about 16000; inconclusive means no clear call, values can overlap the other calls
BoNT F protease: inhibitors of Botulinum neurotoxin F light chain protease; Multiplex microsphere protease cleavage assay, flow cytometry; inhibition, % at 10 µM; hit rate 0.22% among 360,000; in the data active means inhibition above about 35%, passing the limit was not always enough; inconclusive means no clear call, values can overlap the other calls; further: plate controls were buffer without enzyme for full effect and enzyme alone for no effect
Anthrax LF inh2: anthrax lethal factor protease inhibition; hit rate 0.12% among 360,000; multiplex microsphere protease cleavage assay, LF; inhibition, % at 10 µM; P15917; AID 588501; further: plate controls were buffer without enzyme for full effect and enzyme alone for no effect
Active calls of the source: *; ? = inconclusive; . = not tested or not shown; + = active, no number. Most compounds without a hit are left out; they make up all but 3.7% or so of the library. Unless noted, no stated cut-off is given here; in the data, active means inhibition above about 30%; inconclusive means no clear call, values can overlap the other calls; inactive means below that.

SMILES	MazF activator	BoNT A protease	Autofluor counter	BoNT F protease	Anthrax LF inh2
O=c1c(O)c(-c2cccs2)oc2ccccc12	-3	31*	7327	3	1
COc1ccccc1-c1nnc(SCC(=O)Nc2nc(-c3ccccc3)cs2)n1C	2	-1	9577	4	-2
O=C(Nc1nccs1)c1cn2ccccc2n1	-18	0	5249	0	-4
COC(=O)c1ccsc1NC(=O)CN1CCN(Cc2ccc3c(c2)OCO3)CC1	-7	2	21667*	1	-1
O=C(NCc1cccnc1)c1noc2c1CCCCC2	0	1	10589	1	0
CCCN(CCC)S(=O)(=O)c1ccc(NC(=O)COc2ccccc2)cc1	2	?	16179*	-1	2
CCC1(O)CC2CN(CCc3c([nH]c4ccccc34)C(C(=O)OC)(c3cc4c(cc3OC)N(C=O)C3C(O)(C(=O)OC)C(OC(C)=O)C5(CC)C=CCN6CCC43C65)C2)C1 (stereo not given)	-16	1	4804	-4	-6
COC(=O)CC1COc2ccccc2N1C(=O)c1ccc(C(C)(C)C)cc1 (stereo not given)	-5	?	20115*	0	0
C/C(=N/NS(=O)(=O)c1ccc(Br)cc1)c1cccc(NC(=O)C2CC2)c1	-5	0	3766	2	-1
COc1ccc(-c2oc(NC(=O)CCl)c(C#N)c2-c2ccc(OC)cc2)cc1	4	0	2249	3	-3
COc1ccc(C(=O)Oc2coc(CSc3nnc(NC(=O)c4cccs4)s3)cc2=O)cc1	-6	0	2075	3	0
O=C(Nc1ccc(C(F)(F)F)cc1)C1CCN(S(=O)(=O)c2ccc(N3CCCC3=O)cc2)CC1	7	0	5659	1	-2
Cn1c(SCC(=O)N2CCCCC2)nnc1-c1ccc(S(=O)(=O)N2CCOCC2)cc1	7	-3	17538*	-5	-4
NS(=O)(=O)c1ccc(NC2=CC(=O)C(=O)c3ccccc32)cc1	-1	-2	3495	-24	-10
CCOc1cccc(OCCCCN2CCCCC2)c1	0	1	10400	0	-7
Cn1c(=O)oc2cc(S(=O)(=O)Nc3cccc(C(=O)O)c3)ccc21	-5	0	19703*	-4	-5
O=C(/C(=C/c1ccc(Cl)cc1)c1nc2ccccc2[nH]1)c1cccs1	1	-2	16724*	-3	-3
CC1=CC(C)(C)N2C(=O)C3(C(C#N)=C(N)OC4=C3C(=O)CCC4)c3c(C)c(C)cc1c32 (stereo not given)	8	-4	17514*	-6	-2
CC1=CC(C)(C)N2C(=O)C3(C(C#N)=C(N)Oc4cc(O)ccc43)c3c(C)c(C)cc1c32 (stereo not given)	2	-2	23874*	-2	-2
CC1=C(C(=O)OCc2ccccc2)C(/C=C/c2ccccc2)NC(=S)N1 (stereo not given)	2	0	1951	-6	0
O=S(=O)(NC1c2cccc3cccc(c23)C1N1CCNCC1)c1ccccc1 (stereo not given)	2	-1	7200	-19	1
COC(=O)c1ccc(COc2cccc(OC)c2)o1	8	1	22471*	-3	-9
COC(=O)c1c(NC(=O)CN2CCN(Cc3ccc4c(c3)OCO4)CC2)sc(C)c1C	22	0	?	-9	13
O=C1Nc2ccccc2OC1CC(=O)N1CCN(c2cccc(C(F)(F)F)c2)CC1 (stereo not given)	-5	2	21735*	1	2
Cc1ccc(OCc2nnc(SCC(=O)Nc3ccc4c(c3)OCO4)n2C)cc1	4	-8	26293*	-14	-6
SMILES	MazF activator	BoNT A protease	Autofluor counter	BoNT F protease	Anthrax LF inh2
O=S(=O)(c1ccc(Nc2ccc(-c3ccc4c(c3)OCCO4)nn2)cc1)N1CCCC1	6	2	7199	-5	1
Cn1cc(C(=O)NCCN2CCN(c3cccc(Cl)c3)CC2)c2c3ccccc3n(C)c2c1=O	3	-1	23347*	-2	-3
CCOCCCNC(=O)CCNC(=O)c1cc(OC)c(OC)c(OC)c1	3	-1	20238*	-3	-4
C[C@H](N)c1nnc(SCC(=O)c2ccc(Cl)cc2)o1	0	-1	16731*	-1	1
COc1ccc(C2C(C(=O)O)CC(=O)N2C2CCCCC2)cc1 (stereo not given)	2	?	20476*	2	1
CC(=NNC(=O)c1cccs1)c1ccc2c(c1)OCCO2	0	0	3052	-5	-1
Cc1ccc(S(=O)(=O)N2CCC(C(=O)OC(C)C(=O)NCc3ccccc3)CC2)cc1C (stereo not given)	-5	6	4339	7	4
CCOC(=O)c1c2c3c(cccc3[nH]c1=O)C(=O)c1ccccc1-2	6	4	3588	4	6
CCNC(=S)NNC(=O)c1cc(-c2cccc(OC)c2)nc2ccccc12	-2	0	2082	0	-1
CC(=O)Nc1cccc(NC(=O)CS(=O)(=O)c2cn(CC(=O)N3CCCC3)c3ccccc23)c1	2	-1	5702	1	-1
O=C1N=C(N2CCOCC2)S/C1=C1\C(=O)N(Cc2ccccc2)c2ccccc21	20	-1	16736*	-2	-3
O=c1c(-c2cc3ccccc3o2)[n+]([O-])c2ccccc2n1OCc1ccccn1	119*	8	9112	3	10
CC(C)C[C@H]1CN([C@@H](CC(C)C)CN2CCC[C@@H]2CN2C(=S)NC[C@@H]2Cc2ccc(O)cc2)C(=S)N1CC1CCCCC1	.	-1	5298	-1	-3
Cc1ccc(CC(CC(=O)O)C(=O)NCC23CC4CC(CC(C4)C2)C3)cc1 (stereo not given)	0	0	5031	-11	-6
COc1cc(C(=O)NCCCCCCNC(=O)c2cc(OC)c(OC)c(OC)c2)cc(OC)c1OC	-1	-2	3610	?	-4
CCOC(=O)c1ccc(N=C2NC(=O)CS2)cc1	4	-2	23536*	1	-2
COc1cccc(NC(=O)Cc2nnc(SCC(=O)NC(C)c3ccccc3)n2C)c1 (stereo not given)	3	?	21780*	-10	-4
COc1ccc(N2CCN(c3ccc(S(=O)(=O)N(C(C)C)C(C)C)cn3)CC2)cc1	4	-4	3576	-11	3
CC1CC(CC(C)C(=O)NC(=S)Nc2ccc(S(N)(=O)=O)cc2)C(=O)O1 (stereo not given)	7	0	4153	-7	-2
CCCCOC(=O)Cn1c2ccc(OC)cc2c2nc3ccccc3nc21	215*	-1	12443	0	-2
O=c1[nH]c2ccc(S(=O)(=O)N3CCN(Cc4ccccc4)CC3)cc2[nH]c1=O	5	-3	21331*	-4	-1
O=C(c1sc2ccccc2c1Cl)N1CCN(c2ccccn2)CC1	14	2	5573	11	1
O=C(c1ccc(S(=O)(=O)Cc2cc(F)ccc2F)c([N+](=O)[O-])c1)N1CCOCC1	8	0	2965	1	-2
CCCCn1c(N)c(N(CCC(C)C)C(=O)c2cccc(-n3cnnn3)c2)c(=O)[nH]c1=O	2	1	5594	-5	-4
C=CCOc1c(OC)cc(Cl)cc1C1NC(=O)NC(C)=C1C(C)=O (stereo not given)	10	0	4439	-29	1
O=C1CC(SCCO)C(=O)N1c1ccccc1 (stereo not given)	-4	-1	23642*	-2	-2
CC(=NNC(=S)N1CC2CCC(CC2)C1)c1ccccn1	6	29	2877	60*	52*

High-throughput results deposited in PubChem by several laboratories.
